The nature of assay [1]: wild-type E. coli growth inhibition versus h38 humanized strain – h38 mutant RFP, wild-type GFP, cherry-pick, dose response (AID 977622). The settings on record: 24 h; activity change: E. coli mixed culture, total growth OD600 at 50 uM, at 50 µM; E. coli WT ribosome GFP fluorescence, mixed culture, at 50 µM (top of the series).
Assay [2] relates to E. coli h38 humanized mutant ribosome RFP fluorescence, mixed culture, 24 h. The assay is described as above. The settings on record: h38 mutant RFP at 50 uM; at 50 µM.

The values below come from PubChem BioAssay AID977622 (Broad Institute, 2014).

In all, about 1,900 compounds went through this assay and fewer than 10 were called active. Not shown: some 39% with an inconclusive outcome.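 Rule for the calls: active = Green signal of the normal strain falls at least twice as much as red signal of the resistant mutant, with overall culture growth loss under a set limit; inconclusive = no clear call, values can overlap the other calls; inactive = the rest.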 A selection follows.

Regarding `CC(NC(=O)c1c(N)[nH]c(C(=O)c2ccccc2)c1-c1ccccc1Br)c1cccc2ccccc12` (stereo not given), in assay [1], the activity change is -15.6% and the compound was called inactive. In assay [2], the activity change was 41.2%.
As to `COC(=O)CN1C(=S)N(c2ccc(F)cc2)C(=O)C1CC(=O)Nc1ccc(F)cc1` (stereo not given), in assay [1], the activity change was -1.47% and the compound was called inactive. Also, in assay [2], the activity change was -5.83%.
In the case of `COc1cc(OC)cc(C(=O)N[C@H](C(=O)OCC(=O)Nc2ccc(F)c(F)c2F)C(C)C)c1`, in assay [1], the activity change is -1.83% and the outcome was inactive. For the same compound, the activity change in assay [2] was -9.06%.
In the case of `O=C(NCc1ccccc1)c1ccc(-c2cn[nH]c2)c2ccoc12`, in assay [1], the activity change was -21.8% and the call was inactive. In addition, the activity change in assay [2] is -23.8%.
Turning to `CCC(=O)Nc1nc2c(OC)ccc(OC)c2s1`, the outcome in assay [1] was inactive. In addition, the activity change in assay [2] was -14.1%.
In the case of `O=C(Nc1cccc(Cl)c1)N1C[C@@H]2[C@H](c3ccccc31)[C@@H](CO)N2C(=O)c1cccnc1`, the figures for the activity change in assay [1] and in assay [2] were 7.11% and 2.16%, respectively. In addition, the compound was classed as inactive in assay [1].
As to `c1ccc(SCc2nc3ccccc3s2)nc1`, in assay [1], the activity change was -3.53% and the compound was classed as inactive. Besides, the activity change in assay [2] was determined as 8.07%.
Consider `Cc1ccc(NS(=O)(=O)c2ccc3c(c2)CCC(=O)N3)cc1C`, for which, in assay [1], the activity change was -8.95% and the result was inactive. For the same compound, the activity change in assay [2] is -10.9%.
For the compound `O=C(Nc1cccc(F)c1)N1C[C@@H]2[C@H](c3ccccc31)[C@H](CO)N2C(=O)Cc1ccccn1`, in assay [1], the activity change is 4.66% and the result was inactive. In addition, the activity change in assay [2] was -3.32%.
On to `COc1ccc(-c2cc(C(=O)Nc3ccc(C(N)=O)cc3)c3ccccc3n2)cc1OC`, for which, in assay [1], the activity change was 8% and the outcome was inactive. Further, the activity change in assay [2] is -4.25%.
Regarding `N#Cc1ccc(-c2ccc(C3[C@H]4CNC[C@@H]3N4S(=O)(=O)c3ccc(-c4ccccc4)cc3)cc2)cc1` (stereo not given in full), in assay [1], the activity change was -54.5% and the compound was classed as inactive. Moreover, in assay [2], the activity change came to 244%.
The like results for `Nc1ccc(C(=O)OCCCc2nc3cc4ccccc4cc3[nH]2)cc1` were, in that order, 3.79%, “inactive” and 0.364%.
Regarding `O=C(NCc1nc2ccccc2[nH]1)c1ccc(S(=O)(=O)N2CCCC2)cc1`, in assay [1], the activity change was -24.9% and the call was inactive. Also, in assay [2], the activity change came out at 2.82%.
Consider `CC[n+]1c(C)cc2c(sc3ccccc32)c1C`, for which, in assay [1], the activity change was -0.26% and the result was inactive. Besides, the activity change in assay [2] is -7%.
Turning to `COc1ccccc1NC(=O)CSc1ncc(CO)n1Cc1ccc(F)cc1`, the activity change is -27.8% in assay [1] and -17.1% in assay [2]. The compound was classed as inactive in assay [1].
As for `CSc1ccc(CN(C)C(=O)C(c2ccccc2)c2ccccc2)cc1`, in assay [1], the activity change was -21.9% and the compound was classed as inactive. Also, the activity change in assay [2] is -20.3%.
For `O=C(Nc1ccc(C(=O)Nc2ccccc2Cl)cc1)c1cccnc1`, in assay [1], the activity change is -26.4% and the outcome was inactive. Moreover, in assay [2], the activity change was -26%.
Take `COC(=O)c1ccc(CCc2cc(O)c(Br)cc2O)cc1`: in assay [1], the activity change was -52.8% and the outcome was inactive. Besides, the activity change in assay [2] was 27.3%.
As to `O=C(Nc1ccc(C(=O)c2ccccc2)cc1)c1ccccc1`, in assay [1], the activity change is -40.2% and the compound was called inactive. Moreover, the activity change in assay [2] was -22.1%.
In the case of `OC[C@H]1[C@H](c2ccc(-c3ccc(F)cc3)cc2)[C@@H]2CN(Cc3ccncc3)CCCCN12`, in assay [1], the activity change was -3.55% and the compound was classed as inactive. The activity change in assay [2] was -17.5%.
The matching figures for `O=C(NCCCn1ccnc1)c1sc2cc([N+](=O)[O-])ccc2c1Cl`: -6%, “inactive” and -1.75%.
The like results for `CCC1(CC)NC(=O)N(CC(=O)N2N=C(c3ccc(Cl)cc3)CC2c2ccco2)C1=O` (stereo not given) were, in that order, -19.3%, “inactive” and -38.4%.
For the compound `O=C(COc1cccc2c1CCN(Cc1ccccc1F)C2=O)N1CCCCC1`, in assay [1], the activity change is -32.1% and the outcome was inactive.
On to `O=C(Nc1cccc(S(=O)(=O)c2cccc(NC(=O)C3CC3)c2)c1)C1CC1`, for which, in assay [1], the activity change is -38.1% and the compound was called inactive. Further, in assay [2], the activity change amounted to 4.96%.
On to `O=S(=O)(Cc1ccccc1)N1CCCCN2[C@@H](CO)[C@@H](c3ccc(-c4cccnc4)cc3)[C@@H]2C1`, for which, in assay [1], the activity change was -6.81% and the compound was classed as inactive. Also, in assay [2], the activity change amounted to 16.2%.
Consider `Cc1noc(C)c1NC(=O)Nc1ccc2c(c1)C(=O)N([C@@H](C)CO)C[C@@H](C)[C@@H](CN(C)C(=O)Nc1ccc3c(c1)OCO3)OCCCC[C@@H](C)O2`, for which, in assay [1], the activity change is -2.53% and the call was inactive. Also, in assay [2], the activity change came to 20.3%.
The like results for `Fc1ccc(-c2nc3c(Cl)cc(C(F)(F)F)cn3c2Cc2ccsc2)cc1` were, in that order, -5.9%, “inactive” and 5.92%.
The like results for `COC(=O)CN1C(=S)N(c2ccc(F)cc2)C(=O)C1CC(=O)Nc1ccc(OC)cc1` (stereo not given) were, in that order, -4.61%, “inactive” and 9.32%.
The matching figures for `CCOc1ccc(C(C)=O)cc1CN1C(=O)NC2(CCCCCCC2)C1=O`: -23.9%, “inactive” and -21%.
Take `O=C(c1ccc2c3c(cccc13)CC2)N1CCN(c2ncccn2)CC1`: the activity change in assay [1] was -3.01%; in assay [2] it was -11.5%. Also, the result in assay [1] was inactive.
The matching figures for `Cc1ccc(NC(=O)CN(C)S(=O)(=O)c2cccc3cccnc23)cc1F`: -37.4%, -40.8% and “inactive”.
Consider `O=c1[nH]c2cc([N+](=O)[O-])ccc2c2ccccc12`, for which, in assay [1], the activity change stood at 4.42% and the compound was classed as inactive.
Turning to `COC(=O)c1cc2c(c3c4cc(F)ccc4n(S(=O)(=O)c4cccc(C)c4)c13)C(=O)N(Cc1ccco1)C2`, in assay [1], the activity change was -11.5% and the compound was called inactive. Further, the activity change in assay [2] is 17.4%.
Regarding `O=C(Cc1ccc(Cl)cc1)c1ccc(O)cc1`, in assay [1], the activity change was -1.58% and the compound was classed as inactive.
`Cc1ccc(Cc2c(-c3ccc(C#N)cc3)nc3ccc(Br)cn23)cc1`: the activity change in assay [1] was 2.82%; in assay [2], -11%. Further, the result in assay [1] was inactive.
The matching figures for `O=c1c2ccccc2cnn1Cc1n[nH]c(=S)n1C1CC2CCC1C2` (stereo not given): -3.34%, -28.9% and “inactive”.
The matching figures for `Cc1cccc(-c2ccc([C@H]3[C@H](CO)N4CCCCN(S(=O)(=O)c5ccccc5C)C[C@@H]34)cc2)c1`: 4.65%, 11.4% and “inactive”.
For the compound `Nc1ccc2nc(-c3ccc(Cl)cc3)[nH]c2c1`, the call in assay [1] was inactive. The activity change in assay [2] was -11.3%.
With `CS(=O)(=O)N1CC2CCCN2c2ccc(C(F)(F)F)cc21` (stereo not given), in assay [1], the activity change is -10.4% and the compound was called inactive. The activity change in assay [2] was found to be 2.53%.
Consider `Cc1ccc(C)c(N(CC(=O)NC2CCCC2)C(=O)c2oc(C(C)(C)C)cc2C)c1`, for which, in assay [1], the activity change was -14.2% and the call was inactive. Also, in assay [2], the activity change turned out to be 21%.
`COc1cc2ccccc2cc1C(=O)NC1CCCCC1`: in assay [1], the activity change is -0.887% and the outcome was inactive.
Regarding `COCCCNC(=O)c1ccc(-c2nc3ccccc3nc2-c2ccccc2)cc1`, the activity change in assay [1] is -2.27%; in assay [2], 8.8%. The call in assay [1] was inactive.
The like results for `Cc1ccc(NC(=O)CCCSc2ccccc2)cc1S(=O)(=O)N1CCOCC1` were, in that order, 7.64%, 4.8% and “inactive”.
With `NC(=O)c1cc(C(=O)c2ccc(Cl)cc2)c[nH]1`, in assay [1], the activity change was -13.1% and the call was inactive. In addition, the activity change in assay [2] stood at 0.863%.
The matching figures for `Cc1noc(C)c1NC(=O)Nc1ccc2c(c1)C(=O)N([C@@H](C)CO)C[C@H](C)[C@@H](CN(C)C(=O)Nc1ccc3c(c1)OCO3)OCCCC[C@H](C)O2`: -13.3%, “inactive” and 7.1%.
Regarding `O=C(c1ccccc1)N(c1ccccc1)c1nccc2ccccc12`, in assay [1], the activity change is -7.9% and the result was inactive. Also, the activity change in assay [2] came to 31.1%.
As to `Cc1ccc(S(=O)(=O)Nc2ccccc2CNc2cccc(C)n2)cc1`, in assay [1], the activity change was -17.7% and the compound was classed as inactive.
For the compound `CCC(C(=O)Nc1ccsc1C(=O)OC)c1ccccc1` (stereo not given), in assay [1], the activity change is -5.91% and the call was inactive. Also, the activity change in assay [2] stood at 40.7%.
Take `CCOc1ccc(-c2nc(-c3cccs3)c(CC(=O)O)s2)cc1OC`: in assay [1], the activity change is -21.4% and the compound was called inactive. In addition, the activity change in assay [2] was -8.71%.
The matching figures for `COc1ccc(NS(=O)(=O)c2ccc(Cl)c(NC(=O)c3ccccc3F)c2)cc1`: -40%, “inactive” and -6.96%.
For the compound `Cc1noc(C)c1NC(=O)Nc1ccc2c(c1)C(=O)N([C@@H](C)CO)C[C@@H](C)[C@H](CN(C)C(=O)Nc1ccc3c(c1)OCO3)OCCCC[C@H](C)O2`, in assay [1], the activity change was -12.5% and the compound was classed as inactive. Moreover, the activity change in assay [2] is -3.87%.
For the compound `COc1cc(-c2ccc(N3C(c4ccsc4)=Cc4ccc(F)cc4C3c3c[nH]c4ccc(C#N)cc34)cc2)cc(OC)c1OC` (stereo not given), in assay [1], the activity change is 7.16% and the result was inactive. Further, in assay [2], the activity change worked out at 8.77%.
The like results for `c1ccc2c(c1)CSc1ccccc1N2` were, in that order, -5.5%, “inactive” and -11.4%.
The like results for `CC(C)=C(c1ccc(Cl)cc1)c1c(N)ncnc1N` were, in that order, -10.9%, “inactive” and -21.6%.
